Whole data set: some 39,000 sequences, median “fluorescence intensity (a.u.)” near 4,300, cut for the highest 2% near 39,000. The full list was thinned out, with the highest values kept by preference.
These sequences were tested against T1, OsSMF1 (Oryza sativa, UniProt Q6ZLB0 1-436) (assay: protein-binding microarray (RPBM); PBS, 2% BSA, 51.3 ng/ul salmon testes DNA, 50 uM zinc acetate, 200 nM TF, 25 C, 1 h; high values mean tight binding). Conditions: protein: recombinant; tags: N-terminal polyhistidine and DsRed monomer fusion (pET32a); chain copies: 2; label: CyDye5-dUTP incorporated in the synthesized complementary strand; 3' TTTTT single-stranded linker to array surface; dsDNA, one strand shown.
T1 sequence: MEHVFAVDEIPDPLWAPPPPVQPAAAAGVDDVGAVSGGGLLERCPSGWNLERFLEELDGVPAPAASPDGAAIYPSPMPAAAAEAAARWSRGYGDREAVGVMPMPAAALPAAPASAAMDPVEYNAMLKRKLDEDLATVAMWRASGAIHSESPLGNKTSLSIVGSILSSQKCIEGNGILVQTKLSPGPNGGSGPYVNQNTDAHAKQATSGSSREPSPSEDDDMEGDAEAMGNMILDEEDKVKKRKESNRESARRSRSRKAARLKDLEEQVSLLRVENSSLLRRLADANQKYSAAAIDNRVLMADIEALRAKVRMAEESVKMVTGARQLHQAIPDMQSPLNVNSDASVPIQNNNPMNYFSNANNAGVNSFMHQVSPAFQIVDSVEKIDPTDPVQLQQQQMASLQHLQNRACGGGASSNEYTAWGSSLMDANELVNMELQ
Outline: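 An Axon 4000B scanner gave the binding signal as per-feature fluorescence intensity in arbitrary units. This followed washing of a custom Agilent array that had been incubated for 1 h at 25 °C with 200 nM protein in PBS, 2% BSA, salmon testes DNA and 50 µM zinc acetate. The proteins were transcription factors fused at the N-terminus to polyhistidine and DsRed, expressed in E. coli BL21-CodonPlus and purified on Ni–NTA.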

Point of comparison: “ATCAACAACTGTATTTAAAATGGGACGAATAGAGTAAATGCGGAGTCACCTAGTGCAG”, binding signal 20200 fluorescence intensity (a.u.). Against it:
- AAATACGGAGAGAAGAAGGCTCACTAAGCGCGCTTACTATCGGAGTCACCTAGTGCAG — higher, 42500 fluorescence intensity (a.u.)
- ATCTTAAATACTACTAGAAATTAACGGAGACTAAGGCTTGCGGAGTCACCTAGTGCAG — higher, 26500 fluorescence intensity (a.u.)
- CTTATCAGTCGTAGCTCAACCTATAAGAGGCCTAAATATACGGAGTCACCTAGTGCAG — higher, 32800 fluorescence intensity (a.u.)
- TGCCAAATGTTGAAACACTTACAGTAGCATCTAATGAAGTCGGAGTCACCTAGTGCAG — lower, 16000 fluorescence intensity (a.u.)
- AACTACACACAAAGCCGAGCCAAAGTCTCTAGGTCAAAGTCGGAGTCACCTAGTGCAG — higher, 20600 fluorescence intensity (a.u.)
- AGCTTTTCTTTTCTACACAAAGGGAAGGGAAAGAAGAAACCGGAGTCACCTAGTGCAG — higher, 37800 fluorescence intensity (a.u.)
- CCCAGGGAGGCCAAACTACAAAGGCGATGCTTTCTACACACGGAGTCACCTAGTGCAG — higher, 41500 fluorescence intensity (a.u.)
- TACTTAAGTGCCAAGTGTCAAAGTGTGTGTGGTTTTCTGCCGGAGTCACCTAGTGCAG — lower, 4130 fluorescence intensity (a.u.)
- TCCAAATAGCACGTACGCATGCATGCGTCCATGCCATCTCCGGAGTCACCTAGTGCAG — lower, 3270 fluorescence intensity (a.u.)
- CGCTCGACTTCTCTTCTCTCATACACGTGTCATTAAATTTCGGAGTCACCTAGTGCAG — lower, 8480 fluorescence intensity (a.u.)
- TGGACCTGAACCGAACCACTAAGTAGTAGTACGTGTGAGGCGGAGTCACCTAGTGCAG — higher, 41100 fluorescence intensity (a.u.)
- ATAAGTACGAATACTAAGTACGTGTGTGTTTGGAGGGTGTCGGAGTCACCTAGTGCAG — lower, 4340 fluorescence intensity (a.u.)
- GAGGTGTACCACTAAGTGTGTACGTGTATAGTGGGGCGTGCGGAGTCACCTAGTGCAG — lower, 7420 fluorescence intensity (a.u.)
- CTCCTTGACAACCAGCACCGATCCCTGAGTCACCCAACGACGGAGTCACCTAGTGCAG — lower, 6120 fluorescence intensity (a.u.)
- TTCTGTAACATAGGCTAACGTCAACGTGGCATTCATTTTGCGGAGTCACCTAGTGCAG — lower, 13200 fluorescence intensity (a.u.)
- CTGCACATAATAACGTGGATGAATCTTAAACGTCCATTTACGGAGTCACCTAGTGCAG — higher, 47100 fluorescence intensity (a.u.)
- AAATAATTTATGAATAAAACTTTTATCTACGTGTTCTTAACGGAGTCACCTAGTGCAG — lower, 4110 fluorescence intensity (a.u.)
- ATTAGTTTTATTAAATCTTACATTGAATATATTTTGATAACGGAGTCACCTAGTGCAG — lower, 3390 fluorescence intensity (a.u.)
- TATTTAAGTCAGTACTAAAGCACACATGTACAAATTTTACCGGAGTCACCTAGTGCAG — lower, 4160 fluorescence intensity (a.u.)
- ACCAAACACCGCAAAATAAACAGTCATCCTCCGCACCGCGCGGAGTCACCTAGTGCAG — lower, 4480 fluorescence intensity (a.u.)
- ATAACAGCGGGCCTTACGTGTACATGATAGTATATAGTACCGGAGTCACCTAGTGCAG — lower, 7000 fluorescence intensity (a.u.)
- ATATTTAACAACGGATCAAATGATAGGAAAATAATTAATACGGAGTCACCTAGTGCAG — lower, 4700 fluorescence intensity (a.u.)
- TTTATTAATATATATATATATATATATATATATATATATACGGAGTCACCTAGTGCAG — lower, 7400 fluorescence intensity (a.u.)
- AATTACATAATTTTAATACGAAGATGAATGATCAAATATACGGAGTCACCTAGTGCAG — higher, 56600 fluorescence intensity (a.u.)
- AAAATAAAATTTATTAATAATATTTTATCTATATTTACGACGGAGTCACCTAGTGCAG — higher, 30400 fluorescence intensity (a.u.)
- GTTTGTTGTCGATACAATCACTAGTTGTGTTTGTTAATTTCGGAGTCACCTAGTGCAG — lower, 4170 fluorescence intensity (a.u.)
- ATATAAGATGTAACTATTACGATGTTTCATGATACAAGTACGGAGTCACCTAGTGCAG — lower, 15000 fluorescence intensity (a.u.)
- ACAGACTTGTTTAAGTTACAAGACGATACTATAAGAATTTCGGAGTCACCTAGTGCAG — higher, 41100 fluorescence intensity (a.u.)
- TGAAACGGAGGGAGTATTATTAATATCTTAAGATGGACGACGGAGTCACCTAGTGCAG — lower, 6690 fluorescence intensity (a.u.)
- TTATTAATATATTTAATTTAATGATCCGAGATAACATATCCGGAGTCACCTAGTGCAG — higher, 35600 fluorescence intensity (a.u.)
- CTATTAGAATATTTTATAATAGTTAATAGTTAATTAATTACGGAGTCACCTAGTGCAG — higher, 39700 fluorescence intensity (a.u.)
- CAGAAAACAATAGTTATATTTAAGATGGGACGAATGGAGTCGGAGTCACCTAGTGCAG — higher, 53100 fluorescence intensity (a.u.)
